An excerpt weighted towards active compounds, which were near 1.2% of everything screened.
B2AR arrestin: agonists driving beta-arrestin recruitment to human beta2-adrenergic receptor; P07550; beta-arrestin recruitment to beta2AR, cell-based reporter; Potency, µM (top dose mostly 46.1 µM), inactives show top-dose activation, actives largely listed as activators; 330,000 compounds, 0.02% hits;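 also: 0% = DMSO controls and full agonism = EC100 isoproterenol or metaproterenol; nearly all actives have a fitted effect of over 65% in size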
Target sequence (P07550 whole entry, looked up): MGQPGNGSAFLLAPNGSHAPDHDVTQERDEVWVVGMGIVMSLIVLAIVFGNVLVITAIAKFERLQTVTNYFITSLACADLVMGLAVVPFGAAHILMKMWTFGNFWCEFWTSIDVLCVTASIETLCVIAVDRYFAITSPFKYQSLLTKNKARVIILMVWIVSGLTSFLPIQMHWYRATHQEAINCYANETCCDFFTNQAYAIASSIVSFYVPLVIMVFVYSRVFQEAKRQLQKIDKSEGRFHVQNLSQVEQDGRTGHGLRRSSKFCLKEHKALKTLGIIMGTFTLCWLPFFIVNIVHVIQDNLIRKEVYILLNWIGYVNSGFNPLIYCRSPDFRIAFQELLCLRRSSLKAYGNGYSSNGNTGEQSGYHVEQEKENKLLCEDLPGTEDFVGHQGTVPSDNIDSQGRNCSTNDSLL
BRCA1 expr act: activators of BRCA1 expression | AID 624202 | 380,000 compounds, 1.1% hits | Potency, µM (doses to about 46.1 µM), without a hit: at the top dose activation, actives largely listed as activators | MCF7-BRCA1-FFLuc reporter, luminescence, 48 h; response scale: scaled: vehicle 0%, 10 µM genistein 100%; also: nearly all actives have a fitted effect of over 80% in size
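48 h compound treatment of MCF7-BRCA1-FFLuc cells (phenol-red free MEM, 37 °C), then 15 min with luciferase substrate and luminescence imaging.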
Mito fusion yeast: mitochondrial division inhibition or fusion activation; 320,000 compounds, 0.23% hits; Potency, µM (titrated, usually from 46.1 µM), inactives show at the top dose growth rescue (activation), hits mostly activators; S. cerevisiae fusion-defective mutant growth rescue, CellTiterGlo 48 h; also: % of control where 0% means no effect; nearly all actives have a fitted effect of over 45% in size
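Yeast fusion mutant, YPEG (non-fermentable carbon), compound, 48 h at 37C non-permissive; CellTiterGlo added, 10 min RT, luminescence read. Rescued growth = division inhibition.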
ERG-DNA inh: inhibitors of human ERG Ets domain-DNA interaction; fluorescence polarization, His-ERG Ets domain / labelled DNA; Potency, µM (doses to about 76.9 µM), for inactives: at the highest dose FP activity, negative = inhibition, usual class: inhibitors; 370,000 compounds, 0.028% hits; P11308; AID 624246; active = well fitted inhibition curve with a large enough effect in the polarisation, with a control signal flat; inconclusive = small, poorly fitted or top-dose-only effect, or effect the other way, or a change in a side signal; inactive = no such curve, though single readings can be large or run the other way; the % refers to the polarisation;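 also: polarization taken with two DNA probes labelled with fluorescein and Texas red; % of control where 0% means no effect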
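His-tagged ERG Ets domain (1 uM in the protein solution; 300mM KCl, 50mM Tris-HCl, 1mM EDTA, 1mM DTT, pH 7.5) received compound, then a probe mix of 5 nM fluorescein-DNA and 100nM Texas-615-DNA. Fluorescence polarization was read for both dyes.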
* hit, by the source's call; ? = inconclusive; nt = no result shown; ! = repeats disagree; [ ] = remark or other dose. Unless noted, calls follow the shape of the dose curve; as a rule, active = well fitted curve in the direction sought with a large enough effect; inconclusive = small, poorly fitted or top-dose-only effect, or another doubt; inactive = no such curve, though single readings can be large; an effect the other way counts as inactive or inconclusive. Potency is read from the fitted curve at half-maximal effect.

SMILES	B2AR arrestin	BRCA1 expr act	Mito fusion yeast	ERG-DNA inh
Cc1cccc(NC(=O)c2ccccc2O)c1C	0%	?	-9%	nt
O=C(NCCN1CCOCC1)c1sc2cc(Cl)ccc2c1Cl	0%	?	-1%	0%
CCN(C(C)=O)c1nnc(CSc2nc3ccccc3s2)s1	-1%	24%	7%	6%
Cc1ccc(CSC2=NS(=O)(=O)c3ccccc32)cc1	nt	-19%	nt	nt
CCN(CC)C(=O)C1CC(c2ccc(OC)cc2)=NO1 (stereo not drawn)	-1%	10µM*	2%	3%
Clc1ccc(C=NN2CCCCCC2)cc1Cl	nt	8.9µM*	nt	-1%
CCOc1ccc(-c2nc(CSc3nnc(N)s3)cs2)cc1	0%	4µM*	5%	-7%
CSc1nc2ccc(NC(=O)c3cccs3)cc2s1	0%	4.5µM*	nt	1%
O=c1c2cc(-c3ccccc3)sc2ncn1/N=C/c1ccco1	0%	11µM*	1%	3%
O=C(c1ccc2c(c1)N(Cc1c(F)cccc1Cl)C(=O)c1ccccc1S2)N1CCCC1	nt	0%	nt	2%
Cc1cccc(Cn2c(=O)n3nc(-c4ccccc4)nc3c3ccccc32)c1	nt	-8%	nt	-1%
O=C(Cn1ncn2c(cc3ccccc32)c1=O)NCc1ccc(F)cc1	nt	nt	nt	5%
C=CCc1cccc2cc(-c3nc4ccc(C)cc4[nH]3)c(=O)oc12	nt	2µM*	nt	0%
Cc1ccn2c(NC3CCCCC3)c(-c3ccc(C)o3)nc2c1	nt	-18%	nt	nt
O=C(O)c1ccccc1CSc1nc2ccccc2o1	0%	8.9µM*	5%	-14%
COc1ccc(-n2nc(C(=O)Nc3cc(C)ccn3)c3c4ccccc4n(C)c3c2=O)cc1Cl	nt	nt	nt	-1%
Cc1cc(SCC(=O)NCc2ccc(Cl)cc2)nc(=O)[nH]1	nt	9%	nt	1%
Cc1cc(OCC(=O)Nc2ccc(C(=O)OC3CCCCC3)cc2)ccc1Cl	nt	nt	nt	0%
O=C1CCCC(O)=C1N=Nc1ccc(C(=O)O)cc1	-1%	6%	1%	28µM*
CN(C)/N=C/c1ccc(OS(=O)(=O)c2ccccc2)cc1	-1%	10µM*	1%	-2%
CCOC(=O)C1=C(C)NC2=C(C(=O)C(C(=O)OCC)C(c3ccco3)C2)C1c1ccccc1C (stereo not drawn)	nt	-54%	nt	nt
Fc1ccc(-c2nnc3n2CCCCC3)cc1	0%	-13%	16µM*	9%
Cc1ccccc1-c1nnc(SCc2ccccc2)o1	0%	10µM*	15%	-4%
N#Cc1ccc(C=NN2CCCCCC2)cc1	nt	6.3µM*	nt	5%
Oc1ccc(/C=C/c2cnccn2)cc1	0%	13µM*	-7%	8%
SMILES	B2AR arrestin	BRCA1 expr act	Mito fusion yeast	ERG-DNA inh
O=C(c1coc2ccc(O)cc12)C1CC1	0%	53%	-3%	-8%
COc1ccc(-c2cc3nc[nH]c(=O)c3s2)cc1	-1%	6%	6%	-9%
C/C(=N\Nc1nncc2ccccc12)c1ccc(C(C)(C)C)cc1	0%	2.5µM*	-11%	2%
CCC(C)n1c(=N)c(S(=O)(=O)c2ccc(C)cc2)cc2c(=O)n3cc(C)ccc3nc21 (stereo not drawn)	nt	17%	nt	-1%
COc1cc(C(=O)Nc2nc(-c3cccs3)cs2)cc(OC)c1OC	0%	-52%	14µM*	nt
CCc1cc2c(=O)n(CC(C)C)cnc2s1	0%	11µM*	7%	-5%
S=C(NCCCc1cnc[nH]1)NCCCN(CCc1ccccc1)c1ccc(Br)cn1	nt	-19%	nt	nt
CCc1ccc(Nc2cnn(-c3nc4ccccc4s3)c(=O)c2Cl)cc1	-1%	-37%	11µM*	11%
COc1cccc(Nc2ncnc3ccccc23)c1	0%	11µM*	2%	nt
Clc1cccc(Cl)c1CSc1cc2c(nn1)-c1ccccc1CC2	-1%	30%	-1%	1%
Cc1ccccc1NC(=O)CSc1ccc(-c2ccc(-n3cccn3)cc2)nn1	0%	0%	-4%	3%
COCCn1c(C)cc(C(=O)COC(=O)c2ccc3ncsc3c2)c1C	0%	11µM*	3%	1%
Nc1nc(SCc2ccccc2Cl)[nH]c(=O)c1-c1ccccc1	1%	14%	5%	-1%
Cc1sc2ccccc2[n+]1C	nt	-4%	nt	nt
COc1ccc(Nc2ncnc3ccccc23)c(OC)c1	-3%	5%	5%	-3%
O=C(NCCCN1CCOCC1)c1sc2ccccc2c1Cl	0%	11µM*	0%	5%
CCc1ccc(-c2ccc(SCc3ccccn3)nn2)cc1	0%	5µM*	?	-7%
Cc1ccc(CNC(=O)C(Cc2ccccc2)NS(=O)(=O)c2cccs2)cc1 (stereo not drawn)	0%	-6%	2%	nt
OCCCNc1nc(-c2ccc(Br)cc2)nnc1-c1ccc(Cl)cc1	0%	-31%	22µM*	-3%
O=C(Nc1nc(-c2ccccc2)cs1)C1CCCCN1S(=O)(=O)c1ccccc1 (stereo not drawn)	0%	-59%	19%	nt
O=C(Oc1ccc(C(=S)N2CCCCC2)cc1)c1ccccc1F	0%	16%	-9%	8%
Cc1cc(N/N=C/c2ccc3c(c2)OCO3)nc2ccccc12	0%	13µM*	-2%	1%
O=C(NC1CCCCC1)C(=S)NCCc1ccccc1	0%	11µM*	-2%	-11%
COc1ccc(C2Nc3ccccc3C(=O)N2Cc2ccco2)cc1COc1c(C)cccc1C (stereo not drawn)	nt	-69%	nt	nt
Cc1ccc(CNC(=O)C(Cc2ccccc2)NS(=O)(=O)c2ccc(Br)s2)cc1 (stereo not drawn)	3%	-55%	18µM*	8%
SMILES	B2AR arrestin	BRCA1 expr act	Mito fusion yeast	ERG-DNA inh
COc1cc2c(NC3CCN(C(C)C)CC3)nc(N3CCCN(C)CC3)nc2cc1OCCOCCN(C)C	nt	-5%	nt	nt
Cc1nn(-c2ccccc2)c(Cl)c1/C=N/NC(=O)c1ccccc1F	0%	11µM*	0%	-7%
CCOC(=O)c1snc(C(=O)NC2CCCCC2)c1N	0%	7.1µM*	15%	2%
Cc1c(OCc2ccccc2)c(=O)ccn1Cc1ccc(Cl)cc1	0%	-73%	13%	-3%
CCN(CC)C(=O)c1ccc(COc2ccccc2Br)o1	0%	7.1µM*	3%	-7%
CC(C)NC(=O)c1[nH]nc2c1CCc1ccccc1-2	1%	2µM*	6%	-5%
COCCNC(=O)c1cc(-c2cccc(OC)c2)on1	0%	?	-4%	-2%
COCCn1c(C)cc(C(=O)CSc2ccc(NC(C)=O)cc2)c1C	0%	7.1µM*	1%	0%
C=C1CCC2C(C)(C)[C@H](O)CC[C@@]2(C)[C@@H]1COc1cc(=O)oc2ccccc12 (stereo partly drawn)	-1%	-39%	14µM*	3%
COc1cc2nc(NC3CCN(C)CC3)nc(NC3CCN(C)CC3)c2cc1OC	nt	0%	nt	nt
c1ccc(CN2CCC3(CC2)Nc2ccccc2CO3)cc1	-1%	-3%	1%	17%
CC1CCC(NC(=O)c2cc3c(s2)CCCC3)CC1 (stereo not drawn)	0%	4µM*	?	5%

From PubChem BioAssay
